Values joined by “and” are separate entries in the source; they are usually repeats but may differ in a detail not shown here. Equal entries are not always repeated. Hit rate of the full screen: of about 310,000 compounds, about 11,000 (3.5%) were called active. Inconclusive results (about 4%) are left out. Calls come from the whole dose curve; as a rule, active = well fitted inhibition curve with a large enough effect; inconclusive = small, poorly fitted or top-dose-only effect, or another doubt; inactive = no such curve, though single readings can be large or run the other way. The entries come from a sample that favours actives as a whole.
Potency is the fitted concentration of half-maximal effect.

The target of this assay is 4'-phosphopantetheinyl transferase ffp (Bacillus subtilis) (UniProt Q9F4F7). In words: qHTS Assay for Inhibitors of Bacillus subtilis Sfp phosphopantetheinyl transferase (PPTase).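 For largest response in the series, negative = inhibition: 0% = enzyme reaction without inhibitor and -100% = no enzyme wells.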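 Note: the enzyme is Sfp with the accession as filed and its product quenches rhodamine fluorescence.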 Conditions: Biochemical Sfp PPTase activity. From the text: Assay Submitter: Michael Burkart, University of California, San Diego
Screening Center PI: Austin, C.P.
Screening Center: NIH Chemical Genomics Center [NCGC]
The covalent attachment of a phosphopantetheinyl (4'-PP) arm to a variety of synthases and other proteins is a key posttranslational protein modification. The 4'-PP is installed on the proteins post-translationally from coenzyme A (CoA) on a conserved serine residue by action of phosphopantetheinyl transferase (PPTase) enzymes. Phosphopantetheinylation is essential for synthase activity, and removal of the PPTase gene precludes natural product synthesis in microorganisms, or in the case of fatty acid biosynthesis, renders the organism unviable. PPTase enzymes belong to a distinct structural superfamily. Within bacteria, these enzymes are grouped into two classes based upon primary structure, the AcpS-Type and Sfp-Type PPTases.
Sfp-type PPTases, corresponding to an activator of surfactin production in Bacillus subtilis, are responsible for modifying type I polyketide and nonribosomal peptide synthases of prokaryotes. Sfp-type PPTases are responsible for the activation of a variety of pathogen-associated virulence factors. Among these compounds are toxins such as mycolactone from Mycobacterium ulcerans, siderophores such as vibriobactin from Vibrio cholerae or mycobactin from Mycobacterium tuberculosis, as well as the mycolic acids which form the waxy cell wall of Mycobacteria. The biosyntheses of these natural products are considered attractive targets for drug design.
In search of small molecule Sfp-PPTase inhibitors, a fluorescence quenching assay was developed for detection of Bacillus subtilis Sfp-PPTase enzymatic activity in a miniaturized high-throughput format. The consensus ybbr acceptor peptide […] was N-terminally labeled with Black Hole Quencher-2 (BHQ-2) and used in combination with rhodamine-labeled coenzyme A as a co-substrate.
Inhibition of Sfp-PPTase was detected by recording the fluorescence intensity change over a 30-minute reaction period at a 525 nm excitation and 598 nm emission. Reagents were supplied by Michael Burkart and Timothy Foley, University of California at San Diego.
This BioAssay deposition is for validation of the developed Sfp-PPtase assay.
Assay Buffer: 50 mM Hepes-Na pH 7.6, 10 mM MgCl2, 0.01% Nonidet P-40, and 0.01% BSA.
3 uL of Sfp-PPTase enzyme (final concentration 15 nM) and 1 uL of substrate mixture (final concentration for rhodamine-CoA and BHQ-2-YbbR 5 uM and 12.5 uM, respectively) dispensed in columns 1, 2, 5 - 48. Columns 1 and 2 used to generate neutral control (uninhibited reaction)
Three uL of reagents, consisting of buffer (in columns 3 and 4 as negative control) and Sfp-PPTase (in columns 1, 2, 5 - 48) were dispensed into 1,536-well Greiner black solid bottom plate. Compounds (23 nL) were transferred via Kalypsys pintool equipped with 1,536-pin array. The plate was incubated for 15 min at room temperature, followed by the addition of 1 uL substrate to start the reaction. The plate was then centrifuged at 1000 rpm for 15 seconds, and the fluorescence intensity recorded on a ViewLux High-throughput CCD imager (Perkin-Elmer) using standard BODIPY optics (525 nm excitation and 598 nm emission). The plate was then incubated for 30 minutes, and a second read on the ViewLux was performed. The fluorescence intensity difference over the 30-minute period was used to calculate the respective reaction rate for each well.
On the technique in general: Quantitative high-throughput screening tests each substance at several concentrations.
With `CN(C)CC1Oc2ccccc2OC1(O)c1ccccc1` (configuration not stated), the Potency was 39.8 µM (active).
With `CC1=CC(=O)C2=C(C)C[C@H](O)[C@H]3[C@H](C)C(=O)O[C@@H]3C12` (some centres not stated), the largest response in the series, negative = inhibition is 33% (inactive).
Regarding `O=C(O)C1CSC(c2cccnc2)N1` (configuration not stated), the Potency was 56.2 µM (active).
As for `O=C1NC(=O)C(C/C=C/c2ccccc2)C(=O)N1`, the Potency is 70.8 µM (active).
As for `CN(C)C1C(=O)C(C(N)=O)=C(O)[C@@]2(O)C(=O)C3=C(O)c4c(O)cccc4[C@@](C)(O)C3C[C@@H]12` (some centres not stated), the largest response in the series, negative = inhibition is -32.6% (inactive).
Turning to `COC1=C[C@]23CCCN2CCc2cc4c(cc2[C@@H]3[C@@H]1O)OCO4`, the largest response in the series, negative = inhibition is 1.35% (inactive).
In the case of `COc1ccc(NC(=O)N2CCC3(CC2)OCCO3)c(OC)c1`, the largest response in the series, negative = inhibition was -7.26% (inactive).
On to `COc1ccccc1N1CCN(C(CNC(=O)Oc2ccccc2)c2cccnc2)CC1` (configuration not stated), for which the largest response in the series, negative = inhibition was 2.8% (inactive).
As to `OC(Cn1c2ccccc2c2ccccc21)C[n+]1ccccc1` (configuration not stated), the largest response in the series, negative = inhibition was 4.01% (inactive).
For `CCCCCCCCc1[se]c2ccccc2c1Br`, the largest response in the series, negative = inhibition is 14.5% (inactive).
Same read-out and setting: the figure for `C[C@@]12CCC3C(CC[C@@H]4CC(O)CC[C@@]34C)C1CCC2O` (some centres not stated) is 7.22% (inactive); for `CC12CN3CC(C)(CN(C1)C3c1cccs1)C2` (configuration not stated) it is 10.2% (inactive); for `c1cc2c(cc1CCNC1CCCCCC1)OCO2` it is -0.383% (inactive).
For the compound `COc1cccc(N2C(=O)NC(=O)/C(=C\c3ccc([N+](=O)[O-])s3)C2=O)c1`, the Potency is 31.6 µM (active).
Regarding `Clc1ccc([C@@H]2C[C@H]3CC[C@@H]2N3)cn1`, the largest response in the series, negative = inhibition was 9.37% (inactive).
Regarding `N#Cc1c(Cl)c(Cl)c(Cl)c(C#N)c1Cl`, the largest response in the series, negative = inhibition is -8.59% (inactive).
On to `C[C@@]12CC[C@H]3[C@@H](CC[C@]4(O)C[C@H](O)CC[C@@]34C=O)[C@]1(O)CC[C@@H]2C1=CC(=O)OC1`, for which the largest response in the series, negative = inhibition is 17.6% (inactive).
Regarding `CCC1(c2ccccc2)C(=O)NC(=O)N(C)C1=O` (configuration not stated), the largest response in the series, negative = inhibition is 9.18% (inactive).
Regarding `CC(C(=O)Nc1ccc(Cl)cc1Cl)N1CC=C(c2ccccc2)CC1` (configuration not stated), the Potency is 56.2 µM (active).
For the compound `c1csc(CN2CC3(CCNCC3)C2)n1`, the largest response in the series, negative = inhibition is 12.2% (inactive).
As for `CN(C)C(=O)Oc1cc(OC(=O)N(C)C)cc(C(O)CNC(C)(C)C)c1` (configuration not stated), the largest response in the series, negative = inhibition was 2.1% (inactive).
Consider `Cc1ccc2c(c1)=C/C(=C\c1c(O)[nH]c(=O)[nH]c1=O)C(=O)N=2`, for which the Potency is 28.2 µM (active).
In the case of `COC(=O)N(c1ccc(OC)cc1)P1(=S)OCCC(C)O1` (configuration not stated), the Potency is 12.6 µM (active).
Turning to `COc1ccccc1NC(=O)N1C[C@@H]2C[C@@H](C1)c1cccc(=O)n1C2`, the largest response in the series, negative = inhibition is 13.6% (inactive).
With `CCCN(C/C=C/I)C1CCc2ccc(O)cc2C1` (configuration not stated), the largest response in the series, negative = inhibition was -26.2% (inactive).
As to `CN1[C@@H]2CC[C@H]1CC(OC(=O)c1cc(Cl)cc(Cl)c1)C2` (some centres not stated), the largest response in the series, negative = inhibition is 10.2% (inactive).
Same read-out and setting: the value for `Cc1ccc(S(=O)(=O)N(C)c2ccc(C(=O)NCC3(N(C)C)CCCCC3)cc2)cc1` was 13.3% (inactive); that for `COc1ccc(C2N3CC(C)(C)CN23)cc1` (configuration not stated) was 0.855% (inactive).
As for `C/C(=C\C=C/[C@@H](C)C(=O)O)[C@H]1CN[C@H](C(=O)O)[C@@H]1CC(=O)O`, the Potency was 63.1 µM (active).
Consider `Fc1ccc(C(OCCN2CCN(C/C=C\c3ccccc3)CC2)c2ccc(F)cc2)cc1`, for which the Potency is 89.1 µM (active).
For `Cc1cccc(-n2c(C)nc3cc(C(=O)N4CCC5(CC4)OCCO5)ccc32)c1`, the largest response in the series, negative = inhibition was 8.78% (inactive).
For `O=C1NC(=O)N(c2ccc(F)cc2)C(=O)/C1=C/c1ccc2c(c1)CCCN2Cc1ccccc1`, the Potency was 44.7 µM (active).
On to `CCCCCCCCCCCCCC(=O)O[C@@H]1[C@@H](C)[C@@]2(O)[C@@H](C=C(CO)C[C@]3(O)C(=O)C(C)=C[C@@H]23)[C@@H]2C(C)(C)[C@]12OC(C)=O`, for which the largest response in the series, negative = inhibition was 9.82% (inactive).
On to `CN1CCC(N(C)Cc2cccnc2)CC1`, for which the Potency was 89.1 µM (active).
With `Cc1ccc(-n2c(O)c(C=NCC3CCCO3)c(=O)[nH]c2=O)c(C)c1` (configuration not stated), the largest response in the series, negative = inhibition was -4.95% (inactive).
With `CN1C2CC3CC1C(O3)C2O` (configuration not stated), the largest response in the series, negative = inhibition was -0.102% (inactive).
As to `C=CCN1CCC23c4c5ccc(O)c4O[C@H]2C(=O)CC[C@@]3(O)C1C5` (some centres not stated), the largest response in the series, negative = inhibition was 7.15% (inactive).
In the case of `CN1CCN(C(=S)SCC(=O)Nc2ccc(Cl)cc2C(=O)c2ccccc2)CC1`, the largest response in the series, negative = inhibition is -8.26% (inactive).
Take `CC(=NC1CCN(Cc2ccccc2)CC1)c1c(O)n(C)c(=O)n(C)c1=O`: the largest response in the series, negative = inhibition was 8.13% (inactive).
In the case of `C=CCN1C(=O)C2(C(C(=O)OCC)=C(N)Oc3c2c(=O)oc2ccccc32)c2ccccc21` (configuration not stated), the largest response in the series, negative = inhibition is -13.3% (inactive).
On the same count and under the same terms, the value for `CN(C)C(=O)Oc1cc(=O)n2c3c(cccc13)CCC2` was 10.3% (inactive).
On the same count and under the same terms, the value for `CC(=O)c1c(O)c(C)c(O)c(Cc2c(O)c3c(c(C(=O)/C=C/c4ccccc4)c2O)OC(C)(C)C=C3)c1O` was -11.4% (inactive) and -12.1% (inactive) and -5.71% (inactive).
On the same count and under the same terms, the value for `CN(C)C(=O)NC(O)C(Cl)(Cl)Cl` (configuration not stated) was 0.838% (inactive).
Take `CC(C)(c1ccc(OC[C@@H]2CO2)cc1)c1ccc(OC[C@H]2CO2)cc1`: the largest response in the series, negative = inhibition was -26.3% (inactive).
Still for that read-out and setting: the value for `Cc1cc(C)cc(NC(=S)NC2CC3CCCC(C2)N3Cc2cccs2)c1` (configuration not stated) was 14.7% (inactive); that for `CN1CCCC(=C(c2cccs2)c2cccs2)C1` was 3.76% (inactive); that for `CCCCCCCCCCCCN=C(N)N` was -27% (inactive).
For `c1ccc2c(c1)[I+]c1ccccc1-2`, the largest response in the series, negative = inhibition was -15.8% (inactive) and 9.27% (inactive).
On the same count and under the same terms, the figure for `COc1cccc(-c2nc3ccc(N4CCN(C)CC4)cc3[nH]2)c1` is -7.35% (inactive).
Consider `C=CCN1C(=O)NC(=O)/C(=C/c2ccc(OCC(=O)Nc3ccc(C)cc3)cc2)C1=O`, for which the Potency was 35.5 µM (active).
For `COc1ccc(CN2C(=O)NC(=O)/C(=C\c3ccc(OC)c(OC)c3OC)C2=O)cc1`, the Potency is 56.2 µM (active).
On the same count and under the same terms, the value for `O=C1N=c2ccccc2=C/C1=C\c1c(O)[nH]c(=S)[nH]c1=O` was 25.1 µM (active).
With `c1cncc(CNC2=NCCC2)c1`, the largest response in the series, negative = inhibition is 12.2% (inactive).
`C[C@]12O[C@H](C[C@@]1(O)C(=O)O)n1c3ccccc3c3c4c(c5c6ccccc6n2c5c31)CNC4=O`: the largest response in the series, negative = inhibition is -2.27% (inactive).
In the case of `Cc1ccc(-c2nn(CCC#N)cc2C(=O)O)cc1C`, the largest response in the series, negative = inhibition is 25.7% (inactive).
With `CC(c1ccccc1)(c1ccccc1)c1ccncc1`, the largest response in the series, negative = inhibition was 5% (inactive).
For the compound `CNP1(NC)=Nc2nn(-c3ccccc3)c(N)c2C(c2ccccc2)=N1`, the largest response in the series, negative = inhibition was 2.05% (inactive).

Source of the values: PubChem BioAssay AID1490 (National Center for Advancing Translational Sciences (NCATS), 2009).
